Results published in PubChem BioAssay (Tox21).
Several values for one entry are separate records, joined by “and”; a condition that tells them apart may be missing. Equal entries are not always repeated. Results filed as inconclusive are left out. Entries that show only a call come without a potency. Where a structure was tested more than once in an assay, its records may differ in their call. Activity calls are given as the source filed them. Unless noted, calls come from the whole dose curve; as a rule, active = well fitted curve in the direction sought with a large enough effect in the repeat runs; inconclusive = weak or mixed curves; inactive = no such curve, though single readings can be large; an effect the other way counts as inactive or inconclusive.

What was measured:
[1] = qHTS assay to identify aromatase inhibitors - cell viability counter screen (AID 743084);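 note: cells stimulated with testosterone during compound exposure; nearly all actives have a fitted effect of over 55% in size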; note: potency is the fitted concentration of half-maximal effect
[2] = biological target: Aryl hydrocarbon receptor (Homo sapiens) (UniProt P35869); test: qHTS assay to identify small molecule that activate the aryl hydrocarbon receptor (AhR) signaling pathway (AID 743085); note: nearly all actives have a fitted effect of over 15% in size; note: potency is the fitted concentration of half-maximal effect;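 for activation: HG2L7.5c1 human HepG2 liver cells with stably integrated DRE-driven firefly reporter; series mostly up to about 70 µM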
In short: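 Luminescence read-out: ONE-Glo reagent, 30 min at room temperature, in HG2L7.5c1 HepG2 reporter cells treated 24 h at 37C. Viability was measured beforehand by CellTiter-Fluor fluorescence after 30 min at 37C.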

[3] = qHTS assay to identify small molecule that activate the aryl hydrocarbon receptor (AhR) signaling pathway - cell viability counter screen (AID 743086); note: nearly all actives have a fitted effect of over 45% in size; note: potency is the fitted concentration of half-maximal effect
In short: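 Cytotoxicity counter screen: CellTiter-Fluor signal (30 min, 37 C) in 4000 HepG2 cells/well carrying the DRE-luciferase reporter, following 24 h compound exposure at 37 C.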

[4] = biological target: Peroxisome proliferator-activated receptor gamma (Homo sapiens) (UniProt P37231); test: qHTS assay to identify small molecule agonists of the peroxisome proliferator-activated receptor gamma (PPARg) signaling pathway (AID 743094; active = well fitted activation curve with a large enough effect in the signal ratio in the repeat runs, not every such curve was filed as active; the % refers to the signal ratio)
In short: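 GeneBLAzer PPARg UAS-bla HEK293H cells were plated, rested 5 h, then exposed to compounds for 17 h at 37C. Beta-lactamase activity was read by LiveBLAzer B/G FRET substrate fluorescence after 1 h at room temperature.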

[5] = biological target: Peroxisome proliferator-activated receptor gamma (Homo sapiens) (UniProt P37231); test: qHTS assay to identify small molecule antagonists of the peroxisome proliferator-activated receptor gamma (PPARg) signaling pathway (AID 743191; calls by dose curve; note: nearly all actives have a fitted effect of over 30% in size; note: potency is the fitted concentration of half-maximal effect)
In short: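 Beta-lactamase reporter under UAS control in HEK293H PPARg-bla cells; compound treatment 17 h at 37C. Read-out: fluorescence intensity after 1 h room-temperature incubation with LiveBLAzer B/G FRET substrate.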

[6] = qHTS assay to identify small molecule antagonists of the peroxisome proliferator-activated receptor gamma (PPARg) signaling pathway - cell viability counter screen (AID 743194); conditions: Potency: co-treated with 50 nM rosiglitazone unless noted; note: nearly all actives have a fitted effect of over 55% in size
In short: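 Viability was measured as CellTiter-Glo luminescence in GeneBLAzer PPARg UAS-bla HEK293H cells. These cells had been exposed 17 h at 37 C to compounds together with rosiglitazone at 50 nM final, with the beta-lactamase readout taken in the same wells.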

[7] = qHTS assay for small molecule agonists of the antioxidant response element (ARE) signaling pathway (AID 743202; active = well fitted activation curve with a large enough effect in the signal ratio in the repeat runs, not every such curve was filed as active; the % refers to the signal ratio; note: potency is the fitted concentration of half-maximal effect)
In short: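 An ARE-responsive beta-lactamase gene stably integrated in HepG2 cells serves as reporter. After 5 h plating and 16 h compound incubation at 37 C, fluorescence of the B/G FRET substrate was measured.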

[8] = qHTS assay for small molecule agonists of the antioxidant response element (ARE) signaling pathway - cell viability counter screen (AID 743203; calls by dose curve; note: nearly all actives have a fitted effect of over 55% in size; note: potency is the fitted concentration of half-maximal effect)
In short: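 ARE-bla HepG2 cells were plated, rested 5 h at 37C/5% CO2, then exposed to compounds in DMSO for 16 h. Viability was read as CellTiter-Glo luminescence after 30 min at room temperature, in the same wells as the ARE screen.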

[9] = qHTS assay for small molecule activators of the heat shock response signaling pathway - cell viability counter screen (AID 743209); note: nearly all actives have a fitted effect of over 50% in size
In short: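 HSE-bla HeLa cells plated overnight, then exposed to Tox21 compounds (23 nL in DMSO) for 5 h at 37 C. After the bla reporter read, CellTiter-Glo was added in the same wells and luminescence read after 30 min at room temperature.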

[10] = qHTS assay for small molecule activators of the heat shock response signaling pathway (AID 743210; active = well fitted activation curve with a large enough effect in the signal ratio in the repeat runs, with a control signal flat, not every such curve was filed as active; the % refers to the signal ratio;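 note: HeLa cells with beta-lactamase reporter driven by heat shock elements; series mostly up to about 63 µM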)
In short: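 In HSE-bla HeLa cells, 5 h compound incubation (37 C) precedes addition of LiveBLAzer B/G substrate; after 2.5 h at room temperature, fluorescence intensity indicates reporter induction.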

Chain of Aryl hydrocarbon receptor (Homo sapiens) (P35869 whole entry, looked up): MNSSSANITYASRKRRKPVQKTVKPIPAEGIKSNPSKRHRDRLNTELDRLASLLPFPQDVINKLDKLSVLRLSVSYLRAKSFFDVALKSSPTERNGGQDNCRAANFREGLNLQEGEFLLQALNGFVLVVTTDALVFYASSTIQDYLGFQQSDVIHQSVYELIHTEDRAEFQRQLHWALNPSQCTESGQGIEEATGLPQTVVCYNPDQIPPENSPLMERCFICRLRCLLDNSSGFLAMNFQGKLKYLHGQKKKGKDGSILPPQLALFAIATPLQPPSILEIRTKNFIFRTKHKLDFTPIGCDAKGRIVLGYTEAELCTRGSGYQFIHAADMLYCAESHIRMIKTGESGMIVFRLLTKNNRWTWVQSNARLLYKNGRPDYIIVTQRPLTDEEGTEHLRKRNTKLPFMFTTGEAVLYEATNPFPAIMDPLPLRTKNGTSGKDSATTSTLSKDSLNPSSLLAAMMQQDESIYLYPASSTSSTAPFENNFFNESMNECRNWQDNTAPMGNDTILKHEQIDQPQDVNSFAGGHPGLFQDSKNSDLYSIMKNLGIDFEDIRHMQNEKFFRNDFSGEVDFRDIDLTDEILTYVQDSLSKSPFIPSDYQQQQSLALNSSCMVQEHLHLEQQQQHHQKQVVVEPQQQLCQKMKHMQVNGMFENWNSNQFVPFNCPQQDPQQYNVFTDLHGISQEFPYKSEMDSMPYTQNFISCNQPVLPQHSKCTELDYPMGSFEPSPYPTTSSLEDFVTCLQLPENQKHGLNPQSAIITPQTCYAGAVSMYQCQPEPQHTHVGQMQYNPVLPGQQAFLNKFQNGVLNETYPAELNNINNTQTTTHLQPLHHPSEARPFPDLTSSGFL
Chain of Peroxisome proliferator-activated receptor gamma (Homo sapiens) (P37231 whole entry, looked up): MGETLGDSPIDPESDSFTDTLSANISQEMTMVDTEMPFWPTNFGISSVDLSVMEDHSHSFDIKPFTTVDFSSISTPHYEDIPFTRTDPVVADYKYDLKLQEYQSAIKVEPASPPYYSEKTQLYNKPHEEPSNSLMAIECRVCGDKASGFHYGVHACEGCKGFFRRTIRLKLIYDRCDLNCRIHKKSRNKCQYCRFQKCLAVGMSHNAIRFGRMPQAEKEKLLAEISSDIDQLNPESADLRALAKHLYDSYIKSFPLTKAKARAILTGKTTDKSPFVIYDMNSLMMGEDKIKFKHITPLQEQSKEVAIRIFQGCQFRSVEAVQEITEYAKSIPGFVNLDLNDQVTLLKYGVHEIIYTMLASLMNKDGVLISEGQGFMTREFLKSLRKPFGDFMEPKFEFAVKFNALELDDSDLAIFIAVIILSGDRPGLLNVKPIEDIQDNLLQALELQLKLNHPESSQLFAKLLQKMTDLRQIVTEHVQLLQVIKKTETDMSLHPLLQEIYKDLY

SMILES | Potency [1] | Potency [2] | Potency [3] | Potency [4] | Potency [5] | Potency [6] | Potency [7] | Potency [8] | Potency [9] | Potency [10] | activation [10]
CNC(=S)S | inactive | inactive | inactive | inactive | inactive | inactive | inactive | inactive | inactive | – | –
CN(C)P(=O)(N(C)C)N(C)C | inactive | inactive | inactive | inactive | inactive | inactive | inactive | inactive | inactive | inactive | –
C=CC(Cl)CCl (centres undefined) | inactive | inactive | inactive | inactive | inactive | inactive | inactive | inactive | inactive | inactive | –
Nc1ccc2ccccc2c1 | inactive | 20.9 µM (active) and 27.3 µM (active) | inactive | inactive | inactive | inactive | inactive | inactive | inactive | inactive | –
CC1CC(=O)O1 (centres undefined) | inactive | inactive | inactive | inactive | inactive | inactive | inactive | inactive | inactive | inactive | –
CC(C)COC(=O)c1ccccc1C(=O)OCC(C)C | inactive | inactive | inactive | inactive | inactive | inactive | inactive | inactive | inactive | inactive | –
OCCOCCO | inactive | inactive | inactive | inactive | inactive | inactive | inactive | inactive | inactive | – | –
O=C1Nc2ccc(Cl)cc2C(c2ccccc2)=NC1O (centres undefined) | inactive | inactive | inactive | inactive | 44 µM (active) | inactive | inactive | inactive | inactive | inactive | –
CCCCOCC1CO1 (centres undefined) | inactive | inactive | inactive | inactive | inactive | inactive | inactive | inactive | inactive | inactive | –
Clc1cccc(Cl)c1 | inactive | inactive | inactive | inactive | inactive | inactive | inactive | inactive | inactive | inactive | –
C[N+](C)(C)C | inactive | inactive | inactive | inactive | inactive | inactive | inactive | inactive | inactive | – | –
CC(C)CON=O | inactive | inactive | inactive | inactive | inactive | inactive | inactive | inactive | inactive | inactive | –
O=S(=O)(O)C(F)(F)C(F)(F)C(F)(F)C(F)(F)C(F)(F)C(F)(F)C(F)(F)C(F)(F)F | inactive | inactive | inactive | inactive | inactive | inactive | inactive | 27.3 µM (active) | inactive | – | –
CC1(C)C(C(=O)OC(C#N)c2cccc(Oc3ccccc3)c2)C1(C)C (centres undefined) | inactive | inactive | inactive | inactive | inactive | inactive | inactive | inactive | inactive | inactive | –
CC(C)=CC1C(C(=O)OCN2C(=O)C3=C(CCCC3)C2=O)C1(C)C (centres undefined) | inactive | inactive | inactive | inactive | 11.9 µM (active) | inactive | inactive | inactive | inactive | – | –
O=C(O)CF | inactive | inactive | inactive | inactive | inactive | inactive | inactive | inactive | inactive | – | –
CCOP(=O)(OCC)OCC | inactive | inactive | inactive | inactive | inactive | inactive | inactive | inactive | inactive | inactive | –
c1ccc(C2CO2)cc1 (centres undefined) | inactive | inactive | inactive | inactive | inactive | inactive | inactive | inactive | inactive | inactive | –
NC(=O)CN1CCCC1=O | inactive | inactive | inactive | inactive | inactive | inactive | inactive | inactive | inactive | inactive | –
Nc1ccc([N+](=O)[O-])cc1N | 30.6 µM (active) | 61.1 µM (active) | 27.3 µM (active) and 30.6 µM (active) | inactive | inactive | inactive | 0.968 µM (active) | inactive | inactive | – | –
O=NN1CCOCC1 | inactive | inactive | inactive | inactive | inactive | inactive | inactive | inactive | inactive | inactive | –
C[N+](C)(C)CC(=O)O | inactive | inactive | inactive | inactive | inactive | inactive | inactive | inactive | inactive | – | –
CCCCCCCCCc1ccc(O)cc1 | 55 µM (active) | inactive | inactive | inactive | – | – | – | – | – | – | –

SMILES | Potency [1] | Potency [2] | Potency [3] | Potency [4] | Potency [5] | Potency [6] | Potency [7] | Potency [8] | Potency [9] | Potency [10] | activation [10]
Cc1ccc([N+](=O)[O-])cc1 | inactive | inactive | inactive | inactive | inactive | inactive | inactive | inactive | inactive | inactive | –
Nc1ncn[nH]1 | inactive | inactive | inactive | inactive | inactive | inactive | inactive | inactive | inactive | inactive | –
CCCCCCCCCCCCCl | inactive | inactive | inactive | inactive | inactive | inactive | inactive | inactive | inactive | inactive | –
Oc1ccc(Cl)cc1Cl | inactive | inactive | inactive | inactive | inactive | inactive | inactive | inactive | inactive | inactive | –
Brc1ccc(Br)cc1 | inactive | inactive | inactive | inactive | inactive | inactive | inactive | inactive | inactive | – | –
CC(C)(C#N)N=NC(C)(C)C#N | inactive | inactive | inactive | inactive | inactive | inactive | inactive | inactive | inactive | inactive | –
CCOP(=S)(OCC)SCSC(C)(C)C | inactive | inactive | inactive | inactive | inactive | inactive | inactive | inactive | inactive | inactive | –
CNC(=O)CSP(=S)(OC)OC | inactive | inactive | inactive | inactive | inactive | inactive | inactive | inactive | inactive | inactive | –
CCNc1nc(Cl)nc(NC(C)(C)C#N)n1 | inactive | inactive | inactive | inactive | inactive | inactive | inactive | inactive | inactive | – | –
ClC(Cl)(Cl)Br | inactive | inactive | inactive | inactive | inactive | inactive | inactive | inactive | inactive | – | -1.07% [at 13.2 µM] (inactive)
CCOS(=O)(=O)OCC | inactive | inactive | inactive | inactive | inactive | inactive | inactive | inactive | inactive | – | –
COc1ccc(C=O)cc1OC | inactive | inactive | inactive | inactive | inactive | inactive | inactive | inactive | inactive | inactive | –
CC1(C)Cc2cccc(O)c2O1 | inactive | inactive | inactive | inactive | inactive | inactive | inactive | inactive | inactive | inactive | –
Clc1ccc(C(Cl)(Cl)Cl)cc1 | inactive | inactive | inactive | inactive | inactive | inactive | inactive | inactive | inactive | inactive | –
COC(=O)Nc1nc2ccccc2[nH]1 | inactive | 24.3 µM (active) | inactive | inactive | inactive | – | inactive | inactive | inactive | inactive | –
COP(=S)(OC)Oc1ccc(Sc2ccc(OP(=S)(OC)OC)cc2)cc1 | inactive | inactive | inactive | inactive | – | inactive | inactive | 43.3 µM (active) and inactive | inactive | – | –
O=C1CCCO1 | inactive | inactive | inactive | inactive | inactive | inactive | inactive | inactive | inactive | inactive | –
CCNCC | inactive | inactive | inactive | inactive | inactive | inactive | inactive | inactive | inactive | inactive | –
O=P(OCCCl)(OCCCl)OCCCl | inactive | inactive | inactive | inactive | inactive | inactive | inactive | inactive | inactive | inactive | –
CC[n+]1c(-c2ccccc2)c2cc(N)ccc2c2ccc(N)cc21 | inactive and 30.5 µM (active) | 26.6 µM (active) and 29.8 µM (active) and 12.1 µM (active) | inactive and 12.1 µM (active) | inactive | 48.8 µM (active) and 26.6 µM (active) | – | – | inactive | inactive | – | –
CCCCOC(=O)COC(=O)c1ccccc1C(=O)OCCCC | inactive | inactive | inactive | inactive | inactive | inactive | inactive | inactive | inactive | inactive | –
CCC1(c2ccc(N)cc2)CCC(=O)NC1=O (centres undefined) | inactive | inactive | inactive | inactive | inactive | inactive | – | inactive | inactive | inactive | –
Cn1c(-c2ccccc2)cc(-c2ccccc2)[n+]1C | inactive | inactive | inactive | inactive | inactive | inactive | – | inactive | inactive | – | –
